CCHF vOTU inh: CCHFV vOTU protease inhibitors, primary screen, biochemical, Pep-AMC substrate, fluorescence | Crimean-Congo hemorrhagic fever virus L polyprotein viral ovarian tumor (vOTU) protease … | inhibition, % at 11.5 µM | 370,000 tested, 0.55% active | AID 651958, 2012
FBA Mtb inh: Mtb FBA enzyme inhibitors, primary screen, biochemical, fluorescence, strain H37Rv; Fructose-bisphosphate aldolase (Mycobacterium tuberculosis (strain ATCC 25618 / H37Rv)), …; purified M. tuberculosis FBA, fluorescence read-out; inhibition, % at 1 µM; 360,000 tested, 2.3% active; in the data active = inhibition above about 27%
GDH-TPI counter-1: GDH-TPI coupling enzyme inhibitors, primary screen, artefact control for M. tuberculosis FBA inhibitor project, biochemical, absorbance, full deck. GDH-TPI coupled enzyme counterscreen, NADH absorbance. inhibition, % at 4.8 µM. 360,000 tested, 1.2% active. AID 588335, 2011
RecA splice inh: Mtb RecA intein splicing inhibitors, primary screen, biochemical, fluorescence, HTS; inhibition, % (concentration not given with the values); Protein RecA (Mycobacterium tuberculosis (strain ATCC 25618 / H37Rv)), P9WHJ3; 290,000 tested, 0.75% active; cell-free RecA intein splicing; in the data active = inhibition above about 30%
Mtb FBA confirm: M. tuberculosis aldolase blockers, biochemical, fluorescence, strain H37Rv, confirmation; shares compounds with FBA Mtb inh; purified M. tuberculosis FBA, fluorescence read-out; inhibition, % at 1 µM; 5,600 tested, 78% active; in the data active = inhibition above about 27%
GDH-TPI counter-2: GDH-TPI coupling enzyme inhibitors, artefact control for M. tuberculosis FBA inhibitor project, biochemical, fluorescence, high throughput. 5,600 tested, 81% active. inhibition, % at 1 µM. shares compounds with FBA Mtb inh. GDH-TPI coupled enzyme counterscreen; in the data active = inhibition above about 10%
Numbers stand for hits; 0 = inactive; - = no result given; + = active, no number. Sampled rows, rich in hits. Any-hit rate of the full collection: about 4.2%. Cut-off read from the data, not from the text of the source, unless noted: active = inhibition above about 30%; inactive = the rest.

SMILES	CCHF vOTU inh	FBA Mtb inh	GDH-TPI counter-1	RecA splice inh	Mtb FBA confirm	GDH-TPI counter-2
COc1ccc(-c2cc3nc4ccccc4n3c(N)c2C#N)cc1	0	40.8	0	0	+	+
Cc1cc(C)c2nc(-c3cccnc3)cc(C(=O)NC(C)c3cnn(C)c3C)c2c1 (centres undefined)	0	40.3	0	0	+	169.3
Cc1nc2c(c(C)nn2-c2ccccc2)c(C)c1CCC(=O)Nc1ccc(CN2CCCC2)cc1	0	30.5	0	0	65.8	48.9
Cc1ccc2cc3cc(C(=O)NCc4ccco4)oc3nc2c1	0	46.3	34.2	0	0	0
CSc1ncccc1C(=O)Nc1ccc(OC(F)(F)F)cc1	0	44.4	0	0	33.0	33.6
CC(=O)Nc1ccc2c(c1)nc1n2CCN(C(C)c2ccccc2)C1 (centres undefined)	0	69	0	0	83	72
C#Cc1ccc([C@@H]2C=C(C(=O)N3CCOCC3)O[C@H](OCc3ccc(CO)cc3)C2)cc1	0	0	0	0	-	-
CC(C)(NC(=O)c1cc(Cl)c2ccccc2c1O)C(=O)O	0	56	0	0	66	57
Cc1ccc(C(=O)/C=C/Nc2ccccc2C(N)=O)o1	0	31.8	0	0	41.5	23.8
Cc1cc(OC(C)C(=O)NCCN2CCOCC2)c2c(C)cc(=O)oc2c1 (centres undefined)	0	33	0	0	76	64
O=c1c2ccccc2nc2n1CCCN2	0	70	0	0	+	+
Clc1ccc(C(c2cccs2)N2CCNCC2)cc1 (centres undefined)	0	0	0	-	-	-
Cc1ccc(CN2CCSc3ccc(C(=O)N4CCOCC4)cc32)cc1	-	0	0	0	-	-
COc1cc2c(cc1O)C[C@H]1c3c(cc(O)c(OC)c3-2)CCN1C	0	47	0	-	32	23
Cc1c2ccncc2cc2c1[nH]c1ccccc12	0	0	0	-	-	-
CC1=CC(C)(C)N2C(=O)C3(C(C#N)=C(N)Oc4cc(C)oc(=O)c43)c3cc(C)cc1c32 (centres undefined)	0	0	0	0	-	-
Cc1ccc(-c2nc3ccc(C)cn3c2Cc2ccccc2C(F)(F)F)cc1	0	0	-	-	-	-
Cc1c2ccccc2nc2ccccc12	0	63.9	0	0	199.4	123.3
O=C(O)c1ccccc1Nc1ccccc1C(=O)O	0	0	0	0	-	-
O=C(/C=C/c1ccccc1)NC(=O)c1ccccc1O	0	0	0	0	-	-
O=C1NC(c2ccc3ccccc3c2)Nc2ccccc21 (centres undefined)	0	50	0	-	71	87
C[C@H](CO)N1C[C@H](C)[C@H](CN(C)S(=O)(=O)c2cccs2)OCc2cnnn2CCCC1=O	0	0	0	-	-	-
COc1ccc(C2SCC(=O)N2c2c(C)n(C)n(-c3ccccc3)c2=O)cc1OC (centres undefined)	0	47	0	0	58	45
Cc1ccc(C(=O)OCC(=O)Nc2cccc(S(=O)(=O)N3CCCCC3)c2)s1	0	0	0	-	-	-
COC(=O)C1CSC(C(=O)OC)N1C(=O)Nc1ccc(Cl)c(Cl)c1 (centres undefined)	0	0	0	0	-	-
SMILES	CCHF vOTU inh	FBA Mtb inh	GDH-TPI counter-1	RecA splice inh	Mtb FBA confirm	GDH-TPI counter-2
CCc1nc2ccccc2c(=O)n1NCCc1ccccc1	0	0	0	0	-	-
COc1ccc2ccccc2c1/C=N/NC(=O)c1sc(N)c(C#N)c1C	0	0	0	0	-	-
COc1ccc2oc(C(=O)OCC(=O)NC3CCCC3)c(C)c2c1	0	38.2	0	0	131.6	112.6
Cc1ccccc1N(C(=O)c1snc(C(N)=O)c1N)C(C)C(=O)NC1CCCCC1 (centres undefined)	0	31.6	0	0	54.3	37.1
COCCN(C(=O)CSCC(=O)Nc1cccc(C)c1)c1c(N)n(Cc2ccccc2)c(=O)[nH]c1=O	0	0	0	0	-	-
CCOC(=O)C1=C(COC(=O)/C=C/c2ccc(SC)cc2)NC(=O)NC1C (centres undefined)	0	40	0	0	35	23
Cc1ccc(-c2nnc(Cc3ccc(Cl)cc3)o2)cc1	0	0	0	0	-	-

Bioassay records: PubChem, several laboratories
